Results on 64 compounds are retold here after PubChem BioAssay AID624404 (Broad Institute, 2012).

Each structure is given as a SMILES string. The whole screen tested about 1,800 compounds, of which about 710 (39%) were called active. Not shown: some 28% with an inconclusive outcome.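 How the source made its calls: active means luciferase signal rise whose fitted curve crosses a set activity limit at or below the top valid tested dose; inconclusive means flat fit with 30 to 70% rise, or poor fit; inactive means signal falling, flat within 30%, or crossing above top dose.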 These entries were drawn from the full list. Results with a measured potency or affinity are listed apart.

The nature of this assay: luciferase activators in glycosylation-insensitive reporter cells, dose response, counter-screen for N-linked glycosylation inhibitor project, D54 LucT cells, luminescence, cherry pick (AID 624404). As to conditions: D54 LucT luciferase reporter counterscreen, 24 h; series mostly up to 19.5 µM.
As to `CCOC(=O)c1c(NC(=O)CCl)sc(C(=O)N(CC)CC)c1C`, the call was inactive. On to `CCOC(=O)c1c(NC(C)=O)sc2c1CCC(C=O)=C2Sc1ccccc1`, for which the result was inactive. Consider `COc1ccc([N+](=O)[O-])cc1NC(=O)CCN1CCN(CCO)CC1`, for which the compound was called inactive. To `CNC(=O)COC(=O)c1ccccc1C(=O)c1ccc(Cl)c([N+](=O)[O-])c1` belongs “inactive”; to `CCOC(=O)c1ccc(-n2cccc2/C=C2\NC(=O)NC2=O)cc1`, “inactive”. `CCc1ccc(Oc2coc3cc(OCC(=O)Nc4cc(C)ccc4C)ccc3c2=O)cc1`: the result was inactive. As for `COc1cc(C2=NOC(C(=O)NCc3ccc(F)cc3)C2)cc(OC)c1OC` (centres undefined), the call was inactive. In the case of `CN(C)S(=O)(=O)c1ccc(N2CCCC2)c(C(=O)Nc2nccs2)c1`, the outcome was inactive.

As to `COc1cc(Nc2c3c(nc4ccccc24)CCC3)cc(OC)c1OC`, the call was inactive.

On to `CCOC(=O)c1[nH]c(COC(=O)CCOc2ccccc2OC)c(C(=O)OCC)c1C`, for which the result was inactive. Regarding `CCOC(=O)c1[nH]c(C)c(C(=O)OCC(=O)NC(C)c2ccc(F)cc2)c1C` (centres undefined), the result was inactive. `CCOC(=O)c1nnc(-c2ccc(C)cc2)nc1Sc1ccccc1Cl`: the compound was classed as inactive. Consider `Cc1cc2c(=Cc3ccc(N(C)C)cc3)c3ccccc3n2[n+]1C`, for which the compound was classed as inactive. `COc1cc(-c2nc3ccc(N4CCN(C)CC4)cc3[nH]2)cc(OC)c1OC`: the compound was classed as inactive. For the compound `COc1ccc2c(-c3cc4ccc(OCc5ccc(F)cc5)cc4oc3=O)cc(=O)oc2c1`, the compound was called inactive. With `CC1Cc2ccccc2N1C(=O)CSc1nn2c(=O)c(C(C)(C)C)nnc2s1` (centres undefined), the call was inactive. With `C#CC(=O)CC1(CN(Cc2ccccc2)C(=O)OC(C)(C)C)CCCCC1`, the compound was called inactive. To `COc1ccc(Cl)cc1NC(=O)CN(C)CC(=O)Nc1cc(OC)c(OC)c(OC)c1` belongs “inactive”. Regarding `CCC12CCC3c4ccc(O)cc4CCC3C1CC(O)C2O` (centres undefined), the compound was called inactive.

As to `O=C(c1cccc([N+](=O)[O-])c1)N1CCN(c2cccc(Cl)c2)CC1`, the outcome was inactive. Take `c1ccc(-n2nnnc2-c2cccc3ccccc23)cc1`: the compound was classed as inactive. Turning to `c1ccc(-c2n[nH]c(-c3ccccc3)c2-c2nc3ccccc3[nH]2)cc1`, the compound was called inactive.

Turning to `COc1ccc(NC(=O)CSc2c3c(nc4ccccc24)CCCC3)c(OC)c1`, the compound was classed as inactive.

With `CN(C)c1ccc(-c2ccnc3c2CC(C)(C(=O)NCc2ccccc2)O3)cc1` (centres undefined), the compound was called inactive. Take `O=C(N/N=C/c1ccc2c(c1)OCO2)c1sc2cc(Cl)ccc2c1Cl`: the result was inactive.

For `CCOC(=O)/C=C/C(=O)Nc1ccc(S(=O)(=O)N(C)c2ccccc2)cc1`, the result was inactive. `COc1ccc(OC)c(/C=C/c2ccc3cccc(O)c3n2)c1`: the compound was called inactive. To `O=C(COc1ccc(/C=N/NC(=O)c2cc3ccccc3o2)cc1Cl)Nc1ccccc1` belongs “inactive”. As to `O=C(O)CCC/C=C\C[C@@H]1[C@@H](/C=C/[C@@H](O)COc2cccc(Cl)c2)[C@H](O)C[C@@H]1O`, the compound was called inactive. Consider `COc1cc2c(cc1OC)C(c1ccccc1)N(C(=O)CCl)CC2` (centres undefined), for which the compound was called inactive. The result for `CCOc1ccc(C2c3cc(OC)c(OC)cc3CC(=O)N2c2ccc(OC)cc2)cc1` (centres undefined) reads “inactive”.

Consider `COc1ccc(CCn2c(=N)c(C(=O)NC3CCCC3)cc3c(=O)n4ccccc4nc32)cc1OC`, for which the call was inactive. Consider `Cn1cnc([N+](=O)[O-])c1Oc1ccc2ccccc2c1`, for which the call was inactive. Regarding `COc1ccc(/C=C/C(=O)c2ccc3c4c(cccc24)CC3)cc1OC`, the call was inactive. On to `COc1cc(/C=C2/CCC/C(=C\c3cc(O)c(OC)c(Cl)c3)C2=O)cc(Cl)c1O`, for which the outcome was inactive.

For the compound `Cc1cc(NC(=O)CSc2nc(C3CC3)nc3sc(C)c(C)c23)no1`, the outcome was inactive.

In the case of `C=CCn1c(SCC(=O)c2[nH]c(C)c(C(=O)OC)c2C)nc2scc(-c3ccc(OC)c(OC)c3)c2c1=O`, the outcome was inactive. The result for `CCOc1ccc(NC(=O)C(=O)NCCN2CCN(S(=O)(=O)c3ccc(C)cc3)CC2)cc1` reads “inactive”; that for `CN(C)CCCN1C(=O)c2cccc3c(Br)ccc(c23)C1=O`, “inactive”. The result for `Cc1cccc(N2CCN(C(=O)c3ccncc3)CC2)c1C` reads “inactive”; that for `Cc1nn(C(C)(C)C)c(OC(=O)c2ccc3c(c2)OCO3)c1Sc1ccccc1`, “inactive”. As to `c1ccc2cc3c(NCCN4CCOCC4)ccnc3cc2c1`, the compound was classed as inactive. The result for `c1ccc(-c2cc(NCCN3CCCCC3)c3ccccc3n2)cc1` reads “inactive”; that for `Cc1cc(C)nc(/N=C(\N)Nc2ccc(OCc3ccccc3)cc2)n1`, “inactive”.

`Cc1cccc2c(N)c3c(nc12)N(C)CC3`: the compound was classed as inactive. The result for `CCOC(=O)Nc1c2ccccc2nc2ccccc12` reads “inactive”; that for `Cc1ccc(S(=O)(=O)Cc2ccc(C(=O)N3CCN(c4cccc(C)c4C)CC3)o2)cc1`, “inactive”. As to `COc1cc2c(C(=O)N3CCN(c4cccc(Cl)c4)CC3)cn(C)c(=O)c2cc1OC`, the call was inactive. `CC1(C(=O)NCC2CC2)Cc2c(-c3cccc(C(F)(F)F)c3)ccnc2O1` (centres undefined): the outcome was inactive. Take `COc1ccc(NC(=O)C2(C)Cc3c(-c4cccc(NC(C)=O)c4)ccnc3O2)cn1` (centres undefined): the compound was called inactive. Take `CC(=O)Nc1cccc(-c2ccnc3c2CC(C)(C(=O)Nc2cccc(C(C)=O)c2)O3)c1` (centres undefined): the compound was called inactive.

With `CC(=O)Nc1cccc(-c2ccnc3c2CC(C)(C(=O)NCc2ccco2)O3)c1` (centres undefined), the compound was called inactive. Take `COc1ccc(C2=NOC(C(=O)NCc3ccc(F)cc3)C2)cc1OC` (centres undefined): the compound was called inactive.

For the compound `COC(=O)CNC(c1ccccc1Cl)c1cc(Br)ccc1NC(=O)CCN1CCOCC1` (centres undefined), the compound was classed as inactive. In the case of `Cc1cc(-n2c(C)cc(C(=O)CCl)c2C)no1`, the result was inactive. For the compound `CCN(CC)S(=O)(=O)c1cc(NC(=O)Cn2ncc(Cl)c(Cl)c2=O)ccc1C`, the call was inactive. Turning to `O=C(C[C@@H]1C[C@H]2c3cc(NC(=O)c4cccnc4)ccc3O[C@H]2[C@H](CO)O1)NCc1ccc(Oc2ccccc2)cc1`, the compound was classed as inactive.

Consider `COc1ccc(Nc2nc(N)c(C(=O)c3ccc(F)cc3)s2)cc1`, for which the outcome was inactive. For `Cn1cnc(Sc2ncnc3nc[nH]c23)c1[N+](=O)[O-]`, the compound was called inactive. As to `COc1ccc(-c2cc3ccccc3oc2=O)cc1NC(=S)NC(=O)c1ccc2c(c1)OCCO2`, the outcome was inactive. Take `COc1ccccc1OCC(=O)N/N=C/C=C/c1ccc([N+](=O)[O-])o1`: the outcome was inactive.

As to `O=C(Nc1cccc(-c2nc3ncccc3o2)c1)c1sc2ccccc2c1Cl`, the compound was called inactive. To `Oc1ccc(Nc2nc(NCC3CCCO3)c3ccccc3n2)cc1` (centres undefined) belongs “inactive”. With `Oc1cccc(Nc2c3ccccc3nc3ccccc23)c1`, the outcome was inactive.
